# According to PubChem BioAssay (NCATS):
# The source made the active and inactive calls. The call rests on the fitted dose curve.
# Assay: qHTS drug screen for cell cycle checkpoint inhibitors in PARPi-resistant BRCA-mutant ovarian cancer cell lines. (AID 1963452)
# Conditions: PEO1/OlaR viability, CellTiter-Glo luminescence, 96 h; for Z-AUC: stronger effect = lower value
# Summary of the method: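 PEO1, PEO4 and PEO1/OlaR ovarian cancer cells, 600 per well, exposed 96 h at 37C to a dilution series. Viability read by CellTiter-Glo luminescence, normalized to DMSO and empty wells; activity summarized as Z-AUC.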
# [1] = measured here: PEO1 parental Z-AUC
# Potency means the concentration at half of the fitted maximal effect.
SMILES,Z-AUC,Z-AUC [1],Z-AUC (measured here: PEO4 Z-AUC),Potency
COC(=O)N1CC2(CC2)C[C@H](C(=O)NO)[C@H]1C(=O)N1CCN(c2ccccc2)CC1,-0.244 (inactive),-0.0786,0.341,–
CC(C)NC(=O)N1CC[C@H](N=C2Nc3cc(F)ccc3N(CC(F)F)c3ccc(Cl)cc32)C1,-0.974 (inactive),-0.755,-0.602,–
C1=C/COCc2cc(ccc2OCCN2CCCC2)Nc2nccc(n2)-c2cccc(c2)COC/1,-1.05 (inactive),-1.19,-0.941,–
COc1cc(S(C)(=O)=O)ccc1Nc1nc2ccc(-c3ccc(NC(=O)[C@H](C)c4ccc(F)cc4)cc3)cn2n1,0.76 (inactive),0.0908,0.043,–
COc1cc(OC)c2c(=O)[nH]c(-c3cc(C)c(OCCO)c(C)c3)nc2c1,1.34 (inactive),1.31,1.15,–
CCCCOC(=O)NS(=O)(=O)c1sc(CC(C)C)cc1-c1ccc(Cn2ccnc2)cc1,0.282 (inactive),0.365,0.449,–
CN1CCN(c2ccc(OC(F)(F)F)c(Nc3ncc4c(n3)-c3c(c(C(N)=O)nn3CCO)CC4)c2)CC1,-0.858 (inactive),-1.94,-1.88,–
Fc1ccc2[nH]ccc2c1-c1nc(N2CCOCC2)c2sc(CN3CCN(CC4CC4)CC3)cc2n1,-0.813 (inactive),-0.565,-0.474,–
CN1C(=O)c2sccc2N(C)c2nc(Nc3ccc(S(N)(=O)=O)cc3)ncc21,-1.71 (inactive),-0.96,-1.18,–
COC(=O)Nc1cc(Nc2cc(NC3CC3)c3ncc(C#N)n3n2)c(Cl)c(N2CCN(C)CC2)c1,-1.26 (inactive),-0.992,-1.22,–
CC(C)NC(=O)COc1cccc(-c2nc(Nc3ccc4[nH]ncc4c3)c3ccccc3n2)c1,–,-1.21,-1.12,4.36 µM (active)
CC(C)C[C@H](CO)Nc1nc(S[C@@H](C)c2ccccc2)nc2nc(N)sc12,-0.387 (inactive),-0.481,-0.0726,–
Nc1nc(OCc2cc(Br)cs2)c2[nH]cnc2n1,-0.86 (inactive),0.672,0.221,–
Cn1cc(-c2ccc(S(=O)(=O)n3ccc(/C=C/C(=O)Nc4ccccc4N)c3)cc2)cn1,0.896 (inactive),1.17,0.999,–
COc1ccc(-c2cnc3c(-c4cccc5ncccc45)cnn3c2)cc1,-0.651 (inactive),-0.725,-0.465,–
COc1ccc(-n2c(SCCCN3C(=O)c4cccc5cccc(c45)C3=O)nnc2-c2ccncc2)cc1,0.836 (inactive),0.296,0.916,–

SMILES,Z-AUC,Z-AUC [1],Z-AUC (measured here: PEO4 Z-AUC),Potency
CC#C[C@@H](CC(=O)O)c1ccc(OCc2cccc(-c3ccc(C(F)(F)F)cc3)c2)cc1,0.0821 (inactive),0.579,0.882,–
Cc1[nH]c2ccc(F)cc2c1-c1nc2c3cccnc3c3ncccc3c2[nH]1,-1.49 (inactive),-0.715,-1.31,–
CCNC(=O)C#Cc1ccc2c(C(=Nc3ccc(CN(C)C)cc3)c3ccccc3)c(O)[nH]c2c1,–,-2.66,-2.58,0.535 µM (active)
Cc1cccc(-c2[nH]ncc2-c2ccc(F)c(-c3cnn(CCO)c3)c2)n1,0.705 (inactive),0.508,1.13,–
C[C@@H](Nc1ncnc2[nH]c(-c3ccc(O)cc3)cc12)c1ccccc1,0.00552 (inactive),0.314,0.296,–
CN(C)N(C)C(=O)[C@@]1(Cc2ccccc2)CCCN(C(=O)[C@@H](Cc2c[nH]c3ccccc23)NC(=O)C(C)(C)N)C1,-0.303 (inactive),-0.129,0.0758,–
Cc1cc(C(=O)Nc2cc(Oc3ccc4nc(NC(=O)C5CC5)cn4n3)ccc2C)n(C)n1,-0.702 (inactive),-1.33,-1.31,–
CS(=O)(=O)c1ccc(Oc2cc(F)cc(C#N)c2)c2c1[C@H](O)C(F)(F)C2,1.42 (inactive),1.01,0.7,–
Cc1cnc(-c2ccccc2C(C)C)nc1NCc1ccc(-n2ccnn2)cc1,1.08 (inactive),1.04,1.31,–
NCCOc1cc(C(=O)Nc2cc(OCCN)c3ccccc3n2)nc(C(=O)Nc2cc(OCCN)c3ccccc3n2)c1,-0.0869 (inactive),-0.747,-0.493,–
CCCC(CCC)C(=O)Nc1ccn([C@@H]2O[C@H](CO)[C@@H](O)C2(F)F)c(=O)n1,-1.13 (inactive),-1.5,-0.847,–
CCCC1(CCC)CCC2(CCN(CCCN(CC)CC)C2)CC1,–,-2.03,-1.83,3.89 µM (active)
CCc1cc(C(N)=O)ccc1-n1nc(C(C)C)c2c(-n3cnc(-c4cnn(C)c4)c3)ccnc21,-0.734 (inactive),-1.82,-1.2,–
Cc1nc(-c2cn3c(n2)-c2ccc(-c4cnn(C(C)(C)C(N)=O)c4)cc2OCC3)n(C(C)C)n1,-1.26 (inactive),-0.764,-0.716,–
Cn1cc(-c2ccc3c(c2)CCN3C(=O)Cc2cccc(C(F)(F)F)c2)c2c(N)ncnc21,-1.17 (inactive),-0.267,-1.2,–
CC(C)(CNC(=O)c1cccc(-c2noc(C(F)(F)F)n2)c1)c1coc(-c2ccccc2)n1,0.0442 (inactive),0.732,0.975,–
